From PubChem
An excerpt weighted towards active compounds, which were near 7.6% of everything screened.
p53 reactivator = mutant p53 re-activation in reporter cells; H1299 p53-A138V BP100-luciferase reporter, luminescence, 24 h; Potency, µM (top dose mostly 92.2 µM), actives largely listed as activators; 320,000 compounds, 0.063% hits; AID 504706; also: nearly all actives have a fitted effect of over 45% in size
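H1299 (p53-null), stable ts p53-A138V + BP100-Luc; 1000 cells/well, Opti-MEM/10% FBS; cpd 4 pt, 1:5; 24 h, 37 deg C, 5% CO2; detection reagent 10 min RT; luminescence.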
RORgamma inh = blocks mouse ROR gamma transcriptional activity; 310,000 compounds, 5.4% hits; Potency, µM (highest dose often 53.6 µM), hits mostly inhibitors; Drosophila S2 Gal4-RORgamma UAS-luciferase reporter, 20 h; AID 2551; P51450; also: nearly all actives have a fitted effect of over 60% in size
Target sequence (P51450 whole entry, looked up, the tested form may be a part): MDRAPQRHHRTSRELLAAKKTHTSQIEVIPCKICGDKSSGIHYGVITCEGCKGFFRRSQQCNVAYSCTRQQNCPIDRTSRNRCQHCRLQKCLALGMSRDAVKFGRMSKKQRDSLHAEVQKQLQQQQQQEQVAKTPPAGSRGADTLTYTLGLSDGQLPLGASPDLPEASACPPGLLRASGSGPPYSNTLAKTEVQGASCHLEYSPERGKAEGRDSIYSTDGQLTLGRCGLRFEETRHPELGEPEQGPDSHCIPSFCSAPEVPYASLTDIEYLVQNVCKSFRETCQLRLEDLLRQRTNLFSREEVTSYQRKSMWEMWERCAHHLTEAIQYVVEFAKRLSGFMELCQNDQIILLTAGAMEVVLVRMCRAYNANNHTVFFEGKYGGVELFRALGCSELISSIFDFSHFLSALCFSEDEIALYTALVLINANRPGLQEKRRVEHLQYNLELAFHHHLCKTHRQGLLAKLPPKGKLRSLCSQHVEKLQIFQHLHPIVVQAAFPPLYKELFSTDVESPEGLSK
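Stable Schneider cell line, Gal4 DNA-binding domain fused to ROR gamma, UAS-luciferase. Cmpd 1 hr RT → CuSO4 700 uM final → 20 hr RT → luciferase reagent 10 min → luminescence.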
BRCA1 expr up = BRCA1 expression activation; MCF7-BRCA1-FFLuc reporter, luminescence, 48 h; response scale: scaled: vehicle 0%, 10 µM genistein 100%; Potency, µM (top dose mostly 46.1 µM), most hits filed as activators; 380,000 compounds, 1.1% hits; also: nearly all actives have a fitted effect of over 80% in size
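MCF7-BRCA1-FFLuc cells, 2000/well in phenol-red-free MEM, attached 2 h then treated 48 h at 37 C. Luciferase luminescence read 15 min after reagent; normalized to genistein maximum activation (10microM) and DMSO, concentration-response fitted.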
Gal4-VP16 FLuc = inhibits Gal4-VP16 luciferase reporter, ROR gamma counter-screen; Drosophila S2 Gal4-VP16 UAS-luciferase, luminescence, 20 h; Potency, µM (top dose mostly 53.6 µM), usual class: inhibitors; 310,000 compounds, 3.5% hits;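 also: Gal4-VP16 expression switched on by copper sulfate through the metallothionein promoter; nearly all actives have a fitted effect of over 50% in size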
ELG1 DNA repair = inhibitors of ELG1-dependent DNA repair in HEK293T cells | HEK293T ELG1-luciferase reporter, luminescence, 16 h; DNA damage induced by 5-fluorouridine | Potency, µM (series often up to 46.1 µM), usual class: inhibitors | 330,000 compounds, 2.3% hits; also: nearly all actives have a fitted effect of over 55% in size
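HEK293T cells expressing luciferase-tagged ELG1 (2,000/well) received 5-Fluorouridine plus compound or DMSO for 16 hr at 37 °C. Luciferase was read by ONE-Glo luminescence after 30 min at room temperature.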
Giardia kill = Giardia lamblia killing. Giardia lamblia trophozoite viability. activity change, % at 7.66 µM, hits read low. 340,000 compounds, 0.15% hits. AID 540267; in the data active = activity change below about -80%; inconclusive = between about -30% and that limit;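 also: parasites exposed to compound for two days anaerobically before the ATP read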
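Trophozoites 100 cells/well + cpd; 48 hrs, 37 deg C, anaerobic. ATPLite 1-Step added, 15-30 min RT, luminescence read (ATP-based viability).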
Each line names hits and unclear results; the compound was inactive in the other large screens. Unless noted, calls follow the shape of the dose curve; as a rule, active = well fitted curve in the direction sought with a large enough effect; inconclusive = small, poorly fitted or top-dose-only effect, or another doubt; inactive = no such curve, though single readings can be large; an effect the other way counts as inactive or inconclusive.

Cc1cc(F)ccc1S(=O)(=O)N1CCCOC1CNC(=O)C(=O)NCCc1c[nH]c2ccccc12 (configuration not stated)	ELG1 DNA repair 18.4µM
O=C(COC(=O)CCc1nc2ccccc2c(=O)[nH]1)Nc1ccc(OC(F)(F)F)cc1	none (no result: RORgamma inh, Gal4-VP16 FLuc)
O=C(CSc1nnc(Cc2cccs2)n1CCc1ccccc1)N1CCCc2ccccc21	RORgamma inh inconclusive, ELG1 DNA repair 21µM
Cc1onc(-c2ccccc2)c1C(=O)NNC(=S)NC(=O)c1ccc2c(c1)OCO2	p53 reactivator inconclusive, RORgamma inh 2.5µM, ELG1 DNA repair inconclusive
N#Cc1cc(C#N)c(SCC(=O)N2CC(=O)Nc3ccccc32)nc1N	ELG1 DNA repair 12µM (no result: RORgamma inh, Gal4-VP16 FLuc)
CC(C)OC(=O)C1=C2SCC(=O)N2C(N)=C(C#N)C1	RORgamma inh 13µM
Cc1ccccc1SCC(=O)NCC(c1ccc(F)cc1)N1CCOCC1 (configuration not stated)	none (no result: RORgamma inh, Gal4-VP16 FLuc)
COc1nnc(-c2ccc(C)c(S(=O)(=O)NC(C)(C)CO)c2)c2ccccc12	RORgamma inh inconclusive, Gal4-VP16 FLuc inconclusive, ELG1 DNA repair inconclusive
CC(C)(C)OC(=O)[C@H](CCCCN)NC(=O)c1nc[nH]c1C(=O)NCCCCCN	Giardia kill inconclusive (no result: RORgamma inh, Gal4-VP16 FLuc)
CCCCN1CC(=O)N2[C@H]3c4cc(C)ccc4OC[C@@H]3[C@H](c3ccccc3)[C@]2(C)C1=O	none (no result: RORgamma inh, Gal4-VP16 FLuc)
Cc1cccc(/C(N)=N/OC(=O)COc2ccc(Cl)c(C)c2)c1	none
O=C(c1ccc(CSc2ccc(Cl)cc2)cc1)N1CCOCC1	RORgamma inh inconclusive
Cn1c(CCNC(=O)c2ccco2)nc2cc(NC(=O)c3ccccc3Cl)ccc21	BRCA1 expr up 8.9µM, ELG1 DNA repair inconclusive
Cc1cc(C)c2c(N)c(C(=O)NNC(=O)c3ccccc3)sc2n1	BRCA1 expr up 8.91µM, ELG1 DNA repair inconclusive
CCCCCC(=O)NC(=S)Nc1ccc(N2CCOCC2)cc1	RORgamma inh 1.3µM, Gal4-VP16 FLuc 2.2µM
O=C(NCCc1cn2ccccc2n1)c1cc(COc2ccc3ncccc3c2)on1	Gal4-VP16 FLuc inconclusive, ELG1 DNA repair 8.2µM
CN=C1C=CC(=C(c2ccc(N(C)C)cc2)c2ccc(N(C)C)cc2)C=C1	RORgamma inh inconclusive, Gal4-VP16 FLuc 2.51µM (no result: p53 reactivator, BRCA1 expr up, ELG1 DNA repair, Giardia kill)
CCOC(=O)C1=C(C)N(C)C(=S)NC1c1ccccc1Cl (configuration not stated)	RORgamma inh 8.9µM, Gal4-VP16 FLuc inconclusive
CC(C)(C)c1ccc(C(=O)C2CCCN(C(=O)CN3CCCC3=O)C2)cc1 (configuration not stated)	none
Cc1cc(Cl)ccc1NC(=S)NCC(C)C	RORgamma inh 4.47µM, Gal4-VP16 FLuc 7.08µM
Cc1ccc(N2CC(O)=C(c3ccccc3)C2=N)cc1	none
O=C(NCc1ccco1)c1cnn2c(C(F)(F)F)cc(-c3ccccc3)nc12	RORgamma inh 16µM, Gal4-VP16 FLuc 11µM, ELG1 DNA repair inconclusive
c1ccc(-c2cnnc(-c3ccccn3)n2)cc1	BRCA1 expr up 4.47µM (no result: p53 reactivator, RORgamma inh, Gal4-VP16 FLuc, ELG1 DNA repair)
CC(=O)c1c(C)[nH]c(C(=O)OCC(=O)Nc2ccc(Cl)c(S(=O)(=O)N(C)C)c2)c1C	Gal4-VP16 FLuc inconclusive, ELG1 DNA repair 11.6µM
O=C1CSc2ccccc2N1Cc1ccc(F)cc1	none
COc1ccccc1-n1cc(C(=O)c2cc(Cl)ccc2O)cc(C#N)c1=O	RORgamma inh inconclusive
CC(C)C[C@H]1CN(CCCC[C@@H]2CNC(=O)C(=O)N2CC2CCCCC2)C(=O)C(=O)N1CCC1CCCCC1	none (no result: p53 reactivator, RORgamma inh, Gal4-VP16 FLuc, ELG1 DNA repair, Giardia kill)
CN(CC(=O)Nc1cccc(F)c1)CC(=O)Nc1ccc(Cl)cc1[N+](=O)[O-]	none
COc1ccc(CNC(=O)O[C@@H]2C[C@H]3C(=O)N(c4ccccc4)C(=O)[C@H]3[C@@]3(CN(S(=O)(=O)c4ccc(C)cc4)C[C@H]3C)[C@@H]2O)cc1OC	none (no result: p53 reactivator, RORgamma inh, Gal4-VP16 FLuc, ELG1 DNA repair, Giardia kill)
COc1ccccc1C(=O)C1CCCN(C(=O)CCC(=O)c2ccccc2)C1 (configuration not stated)	none
